In the library only some 4% were active in any assay of this set; here they are far more common.
MazEF act – increases E. coli MazEF RNase cleavage of RNA; P0AE70; FAM/BHQ RNA-DNA oligo cleavage fluorescence, 5 h; activation, % at 20 µM; 350,000 compounds, 0.32% hits; in the data active = activation above about 50%
Target sequence (P0AE70 whole entry, looked up): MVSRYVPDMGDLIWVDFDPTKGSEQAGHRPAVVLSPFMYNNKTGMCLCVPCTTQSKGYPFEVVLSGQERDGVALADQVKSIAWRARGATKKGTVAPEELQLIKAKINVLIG
Autofluor counter – counter-screen for toxin protease inhibitors: compound fluorescence; fluorescence intensity (test concentration not listed); 360,000 compounds, 3.1% hits; compound autofluorescence counterscreen, microsphere flow cytometry; stronger effect = higher value; in the data active = fluorescence intensity above about 16000
VHR inh abs – DUSP3 (human) phosphatase inhibition; P51452; recombinant VHR phosphatase, pNPP absorbance; inhibition, % at 13.3 µM; 290,000 compounds, 0.52% hits; AID 1654; in the data active = inhibition above about 50%
Target sequence (P51452 whole entry, looked up): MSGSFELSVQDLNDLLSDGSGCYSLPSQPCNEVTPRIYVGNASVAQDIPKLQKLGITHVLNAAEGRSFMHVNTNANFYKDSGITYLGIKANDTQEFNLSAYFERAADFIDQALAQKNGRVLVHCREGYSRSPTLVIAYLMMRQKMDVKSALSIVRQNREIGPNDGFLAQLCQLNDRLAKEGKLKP
Anthrax LF prot – inhibitors of Bacillus anthracis lethal factor protease. P15917. multiplex microsphere protease cleavage assay, LF. inhibition, % at 10 µM. 360,000 compounds, 0.12% hits. AID 588501; also: plate controls were buffer without enzyme for full effect and enzyme alone for no effect
BoNT F protease – BoNT F light chain protease inhibition; Multiplex microsphere protease cleavage assay, flow cytometry; 360,000 compounds, 0.22% hits; inhibition, % at 10 µM; in the data active = inhibition above about 35%, passing the limit was not always enough; also: plate controls were buffer without enzyme for full effect and enzyme alone for no effect
BoNT A protease – BoNT A light chain protease inhibition; multiplex microsphere protease substrate cleavage, flow cytometry; inhibition, % at 10 µM; 360,000 compounds, 0.17% hits; also: plate controls were buffer without enzyme for full effect and enzyme alone for no effect
BoNTA LC inh 1 – blocks botulinum neurotoxin A light chain protease | multiplex microsphere protease assay, flow cytometry | AID 602139 | shares compounds with BoNT F protease | inhibition, % at 10 µM | 720 compounds, 3% hits; in the data active = inhibition above about 32%
BoNT-F LC CP1 – BoNT/F light chain protease inhibition; shares compounds with BoNT F protease; multiplex microsphere protease cleavage assay, flow cytometry; inhibition, % at 10 µM; 720 tested, under 10 active; AID 602140; call rule not given here
Anthrax LF CP1 – inhibitors of Bacillus anthracis lethal factor protease; inhibition, % at 10 µM; multiplex microsphere protease cleavage assay, LF; shares compounds with BoNT F protease; 720 tested, under 10 active; call rule not given here
Numbers without * were called inactive. Rule as the data show it, unless noted: active = inhibition above about 30%; inconclusive = no clear call, values can overlap the other calls; inactive = below that.

O=C(NNC(=O)c1ccccc1[N+](=O)[O-])c1cnccn1 was read as MazEF act 3.6, Autofluor counter 7816, VHR inh abs -27.7, Anthrax LF prot -5.9, BoNT F protease -12.1 and BoNT A protease -1.9.
CCOc1cc(/C=C2\NC(=S)N(C)C2=O)ccc1OCc1ccc(C(=O)O)cc1 was read as MazEF act 3.6, Autofluor counter 3388, VHR inh abs 16.5, Anthrax LF prot 0.0, BoNT F protease -22.8 and BoNT A protease -6.1.
Screening Cc1ccsc1/C=C/C1=Cc2c(sc(NC(=O)CSc3n[nH]c(N)n3)c2C#N)C(C)(C)C1 returned MazEF act 11.1, Autofluor counter 18756*, VHR inh abs 31.2, Anthrax LF prot 33.2*, BoNT F protease 24.2, BoNT A protease 44.1*, BoNTA LC inh 1 21.1, BoNT-F LC CP1 0.7 and Anthrax LF CP1 12.3.
`COc1ccc(C(=O)Nn2c(CC(C)C)nc3cc(OC)c(OC)cc3c2=O)c(OC)c1` gave MazEF act 7.5, Autofluor counter 4221, VHR inh abs -7.4, Anthrax LF prot 3.2, BoNT F protease inconclusive and BoNT A protease -1.6.
Screening NS(=O)(=O)c1ccc(CCNC2CC(=O)N(CCc3ccccc3)C2=O)cc1 (centres undefined) returned MazEF act 5.6, Autofluor counter 7354, VHR inh abs 10.0, Anthrax LF prot 52.0*, BoNT F protease 157.6*, BoNT A protease 5.7, BoNTA LC inh 1 1.2, BoNT-F LC CP1 1.4 and Anthrax LF CP1 3.5.
Screening COC(=O)c1ccc(C(=O)OC)c(NC(=O)CN(C)Cc2ccc(Cl)c(Cl)c2)c1 returned MazEF act -9.8, Autofluor counter 6413, VHR inh abs -14.1, Anthrax LF prot 36.6*, BoNT F protease 65.0*, BoNT A protease 9.8, BoNTA LC inh 1 -0.4, BoNT-F LC CP1 -4.9 and Anthrax LF CP1 -4.7.
Cc1cc([N+](=O)[O-])nn1Cc1ccccc1F was read as MazEF act -3.7, Autofluor counter 2525, VHR inh abs 18.6, Anthrax LF prot 0.8, BoNT F protease 35.3*, BoNT A protease -0.2, BoNTA LC inh 1 -0.4, BoNT-F LC CP1 0.2 and Anthrax LF CP1 0.6.
Screening CCCCS/C(N)=N/N=C/c1cc(C)ccc1O returned MazEF act -4.1, Autofluor counter 2443, VHR inh abs 31.3, Anthrax LF prot -3.8, BoNT F protease -0.2 and BoNT A protease 0.0.
`Cc1ccc(C(CC(=O)N2CCCCC2)c2ccccc2)c(O)c1C` (centres undefined) gave MazEF act -0.8, Autofluor counter 6356, VHR inh abs 6.9, Anthrax LF prot 69.1*, BoNT F protease 128.1*, BoNT A protease 9.8, BoNTA LC inh 1 -0.8, BoNT-F LC CP1 -6.4 and Anthrax LF CP1 -0.3.
`O=c1c(C(c2ccc(Cl)cc2)c2c(O)nc3n(c2=O)CCS3)c(O)nc2n1CCS2` gave MazEF act -9.9, Autofluor counter 3683, VHR inh abs -11.3, Anthrax LF prot -23.2, BoNT F protease inconclusive and BoNT A protease inconclusive.
Screening Cc1ccc2nc(SCC(=O)c3c[nH]c4ccccc34)[nH]c2c1 returned MazEF act 21.4, Autofluor counter 5287, VHR inh abs 10.6, Anthrax LF prot 14.5, BoNT F protease -16.9, BoNT A protease 58.1*, BoNTA LC inh 1 19.5, BoNT-F LC CP1 -19.1 and Anthrax LF CP1 17.0.
For COc1ccc(-n2c(C)nc(N)c2C(=O)c2ccccc2)cc1 the results were MazEF act -7.6, Autofluor counter 4994, VHR inh abs 17.0, Anthrax LF prot 56.3*, BoNT F protease inconclusive, BoNT A protease -5.3, BoNTA LC inh 1 -0.6, BoNT-F LC CP1 -1.9 and Anthrax LF CP1 2.8.
Screening Cc1cc(Nc2cccc(F)c2)nc(N2CCOCC2)n1 returned MazEF act 5.8, Autofluor counter 3819, VHR inh abs -8.5, Anthrax LF prot -2.3, BoNT F protease 42.1*, BoNT A protease -3.1, BoNTA LC inh 1 -0.4, BoNT-F LC CP1 -1.1 and Anthrax LF CP1 -3.5.
COc1ccc(C(=O)C(OC(=O)c2ccccc2)c2ccccc2)cc1 (centres undefined) was read as MazEF act 0.8, Autofluor counter 9557, VHR inh abs 26.1, Anthrax LF prot -1.1, BoNT F protease -6.3 and BoNT A protease -1.8.
For COc1cc(OC)cc(C(=O)NCc2ccc3[nH]c(C)cc3c2)c1 the results were MazEF act 1.2, Autofluor counter 2898, VHR inh abs 6.0, Anthrax LF prot -21.6, BoNT F protease -60.0, BoNT A protease 48.1*, BoNTA LC inh 1 -0.9, BoNT-F LC CP1 -5.5 and Anthrax LF CP1 -2.7.

Bioassay records: PubChem, several laboratories
